Tests used:
Test in all cases: PBM binding z-score (relative to random genomic background probes); higher = stronger binding; sequences stand for … in GC…GCGATTGACAGCGTAGAATGAAGG
[1] = test system: FXR:RXRa (NR concentration 270 nM, RXRa partner concentration 90 nM)
Outline: (§1)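 Binding z-scores were set against random background probes. The data came from custom Agilent 4×180K protein-binding microarrays carrying double-stranded probes with 34-nt variable regions, incubated 1 h with ligand-free nuclear receptor dimers. Partner-specific antibodies detected binding, and scanned fluorescence was regression-normalized.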

[2] = test system: LXRa:RXRa (NR concentration 270 nM, RXRa partner concentration 90 nM)
Outline: as §1

[3] = test system: LXRa homodimer (NR concentration 270 nM)
Outline: as §1

[4] = test system: LXRb:RXRa (NR concentration 270 nM, RXRa partner concentration 90 nM)
Outline: as §1

[5] = test system: LXRb homodimer (NR concentration 270 nM)
Outline: as §1

[6] = test system: PPARa:RXRa (NR concentration 270 nM, RXRa partner concentration 90 nM)
Outline: as §1

[7] = test system: PPARg:RXRa (NR concentration 180 nM, RXRa partner concentration 90 nM)
Outline: as §1

[8] = test system: PPARg:RXRa 270nM:90nM, anti-RXR (NR concentration 270 nM, RXRa partner concentration 90 nM)
Outline: as §1

[9] = test system: PPARg:RXRa 30nM:10nM, anti-RXR (NR concentration 30 nM, RXRa partner concentration 10 nM)
Outline: as §1

[10] = test system: PPARg:RXRa 90nM:30nM, anti-RXR (NR concentration 90 nM, RXRa partner concentration 30 nM)
Outline: as §1

[11] = test system: PPARg:RXRa DBDmut IVT, anti-RXR (DBD mutation: RXRa K156A/R161A, NR concentration 270 nM, RXRa partner concentration 90 nM)
Outline: as §1

[12] = test system: PPARg:RXRa IVT, anti-PPARg (NR concentration 270 nM, RXRa partner concentration 90 nM)
Outline: as §1

[13] = test system: PPARg DBDmut:RXRa IVT, anti-PPARg (DBD mutation: PPARg1 K132A/R137A, NR concentration 270 nM, RXRa partner concentration 90 nM)
Outline: as §1

[14] = test system: PPARg DBDmut IVT, anti-PPARg (DBD mutation: PPARg1 K132A/R137A, NR concentration 270 nM)
Outline: as §1

[15] = test system: PPARg homodimer (NR concentration 180 nM)
Outline: as §1

[16] = test system: PXR:RXRa (NR concentration 270 nM, RXRa partner concentration 90 nM)
Outline: as §1

[17] = test system: PXR homodimer (NR concentration 270 nM)
Outline: as §1

[18] = test system: RARa:RXR (NR concentration 270 nM, RXRa partner concentration 90 nM)
Outline: as §1

[19] = test system: RARa homodimer (NR concentration 270 nM)
Outline: as §1

[20] = test system: RARb:RXRa (NR concentration 270 nM, RXRa partner concentration 90 nM)
Outline: as §1

Row | Sequence | PBM binding z-score [1] | PBM binding z-score [2] | PBM binding z-score [3] | PBM binding z-score [4] | PBM binding z-score [5] | PBM binding z-score [6] | PBM binding z-score [7] | PBM binding z-score [8] | PBM binding z-score [9] | PBM binding z-score [10] | PBM binding z-score [11] | PBM binding z-score [12] | PBM binding z-score [13] | PBM binding z-score [14] | PBM binding z-score [15] | PBM binding z-score [16] | PBM binding z-score [17] | PBM binding z-score [18] | PBM binding z-score [19] | PBM binding z-score [20]
1 | GGAACGAGGGCATTCGAGTTGATGGCATGGCGAT | 1.48 | 1.27 | -0.635 | -0.299 | -0.896 | 1.31 | 0.637 | 0.324 | -0.665 | -0.326 | 3 | 2.1 | -0.485 | -0.554 | -0.644 | 3.26 | 1.55 | 0.115 | -0.893 | 1.6
2 | CCTTGTTGGTCAAGGTCACACACGCTATAGGTAC | 4.42 | 3.87 | 2.19 | 3.91 | 0.763 | 4.27 | 3.05 | 3.47 | 1.21 | 2.69 | 2.48 | 3.71 | 1.18 | 0.66 | 2.49 | 4.23 | 1.5 | 4.45 | 1.4 | 4.3
3 | GCAGACAGGTGAAACGCAGGTAACTCATGGTGGC | -0.174 | -0.103 | -0.708 | -0.224 | -1.24 | 0.901 | 0.886 | 0.443 | -0.0913 | 0.0978 | 1.08 | 0.828 | -0.609 | -0.755 | -0.331 | -0.113 | -0.622 | 0.721 | -0.93 | 0.653

Source: the supplement of paper PMC6555819
